Data as given in PMC7826789 (International Journal of Molecular Sciences, 2021).

How the values were obtained:
Settings in all cases: Compound Concentration (nM):1000
FLT3(K663Q) = system: FLT3(K663Q)
FLT3(N841I) = system: FLT3(N841I)
FLT3(R834Q) = system: FLT3(R834Q)
FLT3-autoinhibited = system: FLT3-autoinhibited
FLT3 = system: FLT3
FLT4 = system: FLT4
FRK = system: FRK
FYN = system: FYN
GAK = system: GAK
GCN2(Kin.Dom.2,S808G) = system: T1, GCN2(Kin.Dom.2,S808G)
T1 construct: gene EIF2AK4

GRK1 = system: GRK1
GRK2 = system: T2, GRK2
T2 construct: gene ADRBK1

GRK3 = system: T3, GRK3
T3 construct: gene ADRBK2

GRK4 = system: GRK4
GRK7 = system: GRK7
GSK3A = system: GSK3A
GSK3B = system: GSK3B
HASPIN = system: T4, HASPIN
T4 construct: gene GSG2

HCK = system: HCK
HIPK1 = system: HIPK1
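Also: KINOMEscan scanMAX binding as percent activity remaining versus control; lower means stronger binding.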

| Compound | Percent Control (FLT3(K663Q)) [%] | Percent Control (FLT3(N841I)) [%] | Percent Control (FLT3(R834Q)) [%] | Percent Control (FLT3-autoinhibited) [%] | Percent Control (FLT3) [%] | Percent Control (FLT4) [%] | Percent Control (FRK) [%] | Percent Control (FYN) [%] | Percent Control (GAK) [%] | Percent Control (GCN2(Kin.Dom.2,S808G)) [%] | Percent Control (GRK1) [%] | Percent Control (GRK2) [%] | Percent Control (GRK3) [%] | Percent Control (GRK4) [%] | Percent Control (GRK7) [%] | Percent Control (GSK3A) [%] | Percent Control (GSK3B) [%] | Percent Control (HASPIN) [%] | Percent Control (HCK) [%] | Percent Control (HIPK1) [%] |
| --- | --- | --- | --- | --- | --- | --- | --- | --- | --- | --- | --- | --- | --- | --- | --- | --- | --- | --- | --- | --- |
| COc1cc(/C=N/Nc2ncnc3[nH]ncc23)ccc1O [GW578748X] | 75 | 100 | 56 | 84 | 71 | 100 | 100 | 92 | 13 | 18 | 83 | 100 | 78 | 100 | 100 | 34 | 78 | 0.2 | 64 | 24 |
| Cl.O=C(Nc1ccc(Oc2ccc3[nH]c(NC(=O)c4ccccc4)nc3c2)cc1)Nc1cc(C(F)(F)F)ccc1F [GW709042A] | 2.6 | 0 | 15 | 90 | 2.4 | 12 | 71 | 100 | 100 | 84 | 99 | 100 | 97 | 100 | 100 | 100 | 99 | 92 | 71 | 94 |
| CN(C)CCNC(=O)Nc1ccc(N(C)c2ccnc(Nc3ccc(CS(C)(=O)=O)cc3)n2)cc1.Cl [GW830900A] | 89 | 5.6 | 16 | 27 | 2.9 | 54 | 99 | 93 | 13 | 100 | 89 | 100 | 89 | 7.1 | 96 | 100 | 85 | 100 | 100 | 88 |
| NS(=O)(=O)c1ccc(Nc2ncc(-c3ccccc3)o2)cc1 [GW572399X] | 9.2 | 21 | 14 | 2 | 11 | 100 | 100 | 100 | 99 | 80 | 100 | 100 | 100 | 100 | 100 | 99 | 83 | 100 | 100 | 100 |
| COc1cc(N2CCN(C(C)C)CC2)ccc1Nc1nc(Nc2ccc(F)cc2C(=O)NC[C@@H](O)CO)c2cc[nH]c2n1 [GSK1392956A] | 100 | 74 | 100 | 95 | 78 | 85 | 100 | 100 | 6.9 | 48 | 91 | 100 | 67 | 94 | 93 | 100 | 98 | 86 | 100 | 15 |
| COc1cccc(-c2c[nH]c3c(N/N=C/c4ccncc4)ncnc23)c1 [GW814408X] | 76 | 12 | 19 | 66 | 26 | 90 | 100 | 66 | 11 | 8.3 | 100 | 100 | 100 | 62 | 100 | 0 | 1 | 51 | 91 | 29 |
| NS(=O)(=O)c1ccc(N/N=C2\C(=O)Nc3ccc(C(=O)NCc4ccncc4)cc32)cc1 [GW300657X] | 92 | 50 | 68 | 74 | 82 | 77 | 100 | 96 | 66 | 100 | 69 | 86 | 76 | 100 | 83 | 27 | 35 | 54 | 100 | 19 |
| COc1ccc2c(-c3ccnc(Nc4cccc(OC(F)(F)F)c4)n3)cnn2n1 [GW810372X] | 30 | 55 | 73 | 86 | 23 | 100 | 100 | 100 | 66 | 85 | 97 | 100 | 98 | 100 | 100 | 34 | 97 | 72 | 100 | 0.7 |
| NS(=O)(=O)c1ccc(N/N=C2\C(=O)Nc3ccc(Cl)cc32)cc1 [GW280670X] | 18 | 100 | 68 | 15 | 21 | 100 | 100 | 100 | 100 | 100 | 100 | 100 | 100 | 100 | 100 | 54 | 91 | 97 | 100 | 98 |
| COc1cccc(-n2ncc3c(N/N=C/c4ccncc4)ncnc32)c1 [GW784752X] | 75 | 36 | 77 | 85 | 76 | 100 | 100 | 75 | 48 | 65 | 99 | 84 | 100 | 88 | 87 | 16 | 2.5 | 75 | 100 | 28 |
| CCn1c(-c2nonc2N)nc2c(C#CC(C)(C)O)nc(OCCNC)cc21.Cl [GSK949675] | 100 | 100 | 78 | 100 | 100 | 75 | 100 | 100 | 100 | 89 | 77 | 100 | 100 | 100 | 69 | 18 | 55 | 100 | 100 | 42 |
| Cl.O=C(O[C@H]1CN[C@H](C#Cc2cc3ncnc(Nc4ccc5c(cnn5Cc5ccccc5)c4)c3s2)C1)N1CCOCC1 [GSK200398A] | 66 | 100 | 92 | 89 | 77 | 100 | 90 | 81 | 88 | 44 | 86 | 100 | 80 | 100 | 84 | 93 | 90 | 93 | 100 | 91 |
| COC(=O)Nc1nc2ccc(Oc3ccc(NC(=O)Nc4cc(C(F)(F)F)ccc4F)cc3)cc2s1.Cl [GW693917A] | 1 | 89 | 11 | 65 | 2.4 | 2.4 | 15 | 52 | 97 | 100 | 81 | 91 | 71 | 100 | 84 | 100 | 99 | 76 | 51 | 87 |
| COc1ccccc1-c1cc(/C=C2\C(=O)Nc3ncc(Br)cc32)cc(Br)c1O [GW442130X] | 100 | 85 | 87 | 100 | 100 | 96 | 100 | 93 | 83 | 79 | 100 | 100 | 100 | 100 | 63 | 100 | 100 | 100 | 100 | 66 |
| CC1=C(C(=O)Nc2ccc3[nH]ncc3c2)C(c2ccc(Cl)c(Cl)c2)CC(=O)N1 (stereo not shown) [GSK299115A] | 78 | 100 | 93 | 100 | 100 | 100 | 63 | 70 | 95 | 100 | 89 | 16 | 20 | 100 | 99 | 100 | 100 | 84 | 81 | 72 |
| O=C1Nc2ccc(C(=O)c3ccco3)cc2C1=Cc1cc(Cl)c(O)c(Cl)c1 [GW406108X] | 83 | 54 | 73 | 84 | 71 | 100 | 100 | 92 | 5.9 | 71 | 60 | 100 | 97 | 100 | 65 | 67 | 69 | 2.2 | 98 | 11 |
| COc1ccc(COc2ccc(Cc3cnc(N)nc3N)cc2OC)cc1 [GW632580X] | 79 | 75 | 97 | 99 | 100 | 90 | 100 | 100 | 95 | 100 | 93 | 97 | 93 | 100 | 100 | 95 | 95 | 88 | 90 | 100 |
| Cl.c1ccc(Cc2nc3ccc(Nc4ncnc5ccccc45)cc3[nH]2)cc1 [GR269666A] | 90 | 100 | 100 | 86 | 72 | 100 | 100 | 100 | 100 | 100 | 100 | 100 | 100 | 91 | 100 | 100 | 99 | 88 | 100 | 100 |
| NS(=O)(=O)c1ccc(N/N=C2\C(=O)Nc3ccc(C(=O)NCCc4c[nH]cn4)cc32)cc1 [GW300660X] | 100 | 100 | 45 | 100 | 90 | 100 | 100 | 100 | 100 | 100 | 80 | 100 | 99 | 100 | 100 | 50 | 19 | 3.6 | 100 | 25 |
| O=C(Nc1n[nH]c2nc(-c3ccc(O)cc3)c(Br)cc12)C1CC1 [SB-725317] | 66 | 100 | 72 | 96 | 64 | 84 | 100 | 100 | 81 | 96 | 100 | 100 | 100 | 100 | 100 | 7.5 | 0.5 | 100 | 100 | 22 |
